Rows were chosen to be rich in hits. Some 17% of all compounds tested hit in one or more screens of this group.
TDP1 cell noCPT: qHTS for Inhibitors of human tyrosyl-DNA phosphodiesterase 1 (TDP1): qHTS in cells in absence of CPT | DT40 Tdp1-/- hTDP1 cells, no CPT, ATP luminescence, 48 h | Potency, µM (titrated, usually from 46.2 µM), actives largely listed as inhibitors | 420,000 tested, 15% active; note: nearly all actives have a fitted effect of over 55% in size
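Growth of hTDP1-complemented DT40 Tdp1-knockout cells is measured by ATP luminescence after at least 48 hr compound exposure at 37 °C, with DMSO substituting for the 20 nM CPT used in the parallel screen.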
DT40 TDP1 CPT: qHTS for Inhibitors of human tyrosyl-DNA phosphodiesterase 1 (TDP1): qHTS in cells in presence of CPT | AID 686979, 2013 | Potency, µM (top dose mostly 46.2 µM), most hits filed as inhibitors | 420,000 tested, 12% active | chicken DT40 Tdp1-/-;hTDP1 cells + 20 nM CPT, ATP luminescence, 48 h; note: nearly all actives have a fitted effect of over 55% in size
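Cell growth measured by CellTiter-Glo luminescence after a minimum 48 h, 37 C compound exposure with 20 nM CPT in Tdp1-knockout DT40 cells stably expressing hTDP1, seeded 400/well; qHTS titration format.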
ATXN2 expr inh: Primary qHTS for Inhibitors of ATXN expression; HEK-293 ATXN2-luciferase reporter, luminescence, 24 h; Potency, µM (doses to about 57 µM), most hits filed as inhibitors; 360,000 tested, 0.72% active; note: nearly all actives have a fitted effect of over 55% in size
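ATXN2-luciferase reporter cells (luciferase flanked by upstream and downstream ATXN2 gene portions) were treated 24 h at 37 °C with compounds at up to 57 uM. SteadyGlo luminescence gave expression; GF-AFC fluorescence gave viability.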
HepG2 viability: qHTS for Inhibitors of TGF-b: Cytotox Counterscreen; AID 588856, 2011; 410,000 tested, 0.76% active; Potency, µM (titrated, usually from 46.1 µM), most hits filed as cytotoxic; HepG2 CAGA-GFP viability, ATP luminescence, 18 h
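CellTiter-Glo luminescence gave cytotoxicity after 18 hours at 37 degrees C. The cells were HepG2 CAGA-GFP in 1% FBS DMEM, stimulated with 500 pg/mL TGF-beta after compound addition. %Activity was normalised to no-cell wells (complete cell-killing) and DMSO (no toxicity), and curves were fitted and classified.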
TGFb inhibitor: qHTS for Inhibitors of TGF-b; 410,000 tested, 1.2% active; Potency, µM (doses to about 46.1 µM), most hits filed as inhibitors; HepG2 CAGA-GFP TGF-b/SMAD3 reporter, GFP fluorescence, 18 h; TGF-beta stimulated, 500 pg/mL final; note: nearly all actives have a fitted effect of over 65% in size
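Cell-based qHTS in HEPG2 carrying a CAGA-GFP Smad reporter; compounds added before 500 pg/mL final TGF-beta, 18 h incubation at 37 degrees C, GFP fluorescence quantified per cell by imaging cytometry.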
S2 tox: Viability Counterscreen for Primary qHTS for Inhibitors of ATXN expression; S2 cells (HEK-293 line with an ATXN2-luciferase reporter) viability, CellTiter-Fluor protease fluorescence, 24 h; Potency, µM (highest dose often 56.7 µM), actives largely listed as cytotoxic; 400,000 tested, 0.49% active; note: nearly all actives have a fitted effect of over 40% in size
Numbers stand for hits. Calls come from the whole dose curve; as a rule, active = well fitted curve in the direction sought with a large enough effect; inconclusive = small, poorly fitted or top-dose-only effect, or another doubt; inactive = no such curve, though single readings can be large; an effect the other way counts as inactive or inconclusive.

Results for Cc1ccccc1/C=C1\CCCc2ccccc2C1=O ?
TDP1 cell noCPT: inactive; DT40 TDP1 CPT: inactive; ATXN2 expr inh: inactive; HepG2 viability: inactive; TGFb inhibitor: inactive; S2 tox: inactive

Results for CN(C)c1cc(NC(=O)CNC(C)(C)CC(C)(C)C)c2ccccc2n1 ?
TDP1 cell noCPT: 16µM; DT40 TDP1 CPT: inconclusive; ATXN2 expr inh: inactive; HepG2 viability: inactive; TGFb inhibitor: inactive; S2 tox: inactive

How did CCOc1ccc(CCNC(=O)c2sc3ncccc3c2-n2c(C)ccc2C)cc1 do in these assays?
TDP1 cell noCPT: 15µM; DT40 TDP1 CPT: 13µM; ATXN2 expr inh: inactive; HepG2 viability: inactive; TGFb inhibitor: inconclusive; S2 tox: inconclusive

What do the screens show for `CC(=O)Oc1ccccc1Cn1c(C)c(C(=O)NCc2ccccc2C(F)(F)F)sc1=O`?
TDP1 cell noCPT: inconclusive; DT40 TDP1 CPT: inconclusive; ATXN2 expr inh: inconclusive; HepG2 viability: inactive; TGFb inhibitor: inconclusive; S2 tox: inactive

What do the screens show for `CN(C)c1ccc(C=O)c(F)c1`?
TDP1 cell noCPT: inactive; DT40 TDP1 CPT: inactive; HepG2 viability: inactive; TGFb inhibitor: inactive

Results for CC(=O)N/C(=C\c1ccccc1)C(=O)OCC(=O)NC(C)C12CC3CC(CC(C3)C1)C2 (stereo not drawn) ?
TDP1 cell noCPT: 21µM; DT40 TDP1 CPT: 15µM; ATXN2 expr inh: inactive; HepG2 viability: inactive; TGFb inhibitor: inactive; S2 tox: inconclusive

Results for CC1=Nc2ccccc2/C1=C/c1c(C)[nH]c2ccccc12 ?
TDP1 cell noCPT: 16.4µM; DT40 TDP1 CPT: inconclusive; ATXN2 expr inh: inactive; HepG2 viability: inactive; TGFb inhibitor: inconclusive; S2 tox: inactive

How did COc1ncc2nc(-c3cn(C)c4ccccc34)c(=O)n(CCc3ccccc3)c2n1 do in these assays?
TDP1 cell noCPT: inactive; DT40 TDP1 CPT: inactive

What do the screens show for `COc1ccc(-c2csc(N3CCN(c4cc(C)nc5ccccc45)CC3)n2)cc1OC`?
TDP1 cell noCPT: 14.6µM; DT40 TDP1 CPT: 14.6µM; ATXN2 expr inh: inconclusive; HepG2 viability: 11.2µM; TGFb inhibitor: inconclusive; S2 tox: 10µM

Results for COc1ccc(NC(=O)C[C@H]2C(=O)N(Cc3ccccc3)C[C@@H]2C)cc1 ?
TDP1 cell noCPT: inactive; DT40 TDP1 CPT: inactive; ATXN2 expr inh: inactive; HepG2 viability: inactive; TGFb inhibitor: inactive; S2 tox: inactive

Results for O=[N+]([O-])c1cc([N+](=O)[O-])c(Oc2cccc(Cl)c2Cl)cc1NN1CCCCC1 ?
TDP1 cell noCPT: inconclusive; DT40 TDP1 CPT: 23.1µM; ATXN2 expr inh: inactive; HepG2 viability: inactive; TGFb inhibitor: inactive; S2 tox: inactive

What do the screens show for `Cc1cc(C)cc(C(=O)Nc2ccc(N3CCN(C(=O)c4ccco4)CC3)cc2)c1`?
TDP1 cell noCPT: 16µM; DT40 TDP1 CPT: inconclusive; ATXN2 expr inh: inconclusive; HepG2 viability: inactive; TGFb inhibitor: inactive; S2 tox: inconclusive

Results for C[C@@H]1COc2cccc(N(C)CCO)c2S(=O)(=O)N1 ?
TDP1 cell noCPT: inactive; DT40 TDP1 CPT: inactive; ATXN2 expr inh: inactive; S2 tox: inactive

How did COc1ccc(S(=O)(=O)N(C)CC(=O)Nc2ccc(C)cc2)cc1OC do in these assays?
TDP1 cell noCPT: inconclusive; DT40 TDP1 CPT: 23µM; ATXN2 expr inh: inactive; HepG2 viability: inactive; TGFb inhibitor: inactive; S2 tox: inactive

What do the screens show for `CC(=O)c1ccc(NC(=O)c2cc(S(=O)(=O)N3CCOCC3)ccc2C)cc1`?
TDP1 cell noCPT: inconclusive; DT40 TDP1 CPT: inconclusive; ATXN2 expr inh: inactive; HepG2 viability: inactive; TGFb inhibitor: inactive; S2 tox: inactive

Assay outcomes deposited in PubChem BioAssay by National Center for Advancing Translational Sciences (NCATS).
